Sampled rows, rich in hits. Any-hit rate of the full collection: about 1.2%.
USP2a inh: blocks human ubiquitin-specific protease USP2a; USP2 core, Ub-CHOP2 coupled fluorogenic reporter, 485/531; hit rate 0.01% among 330,000; AID 463254; O75604; Potency, µM (highest dose often 38.3 µM), inactives show top-dose activity change, negative = inhibition, actives largely listed as inhibitors;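 also: potency is read from the fitted curve at half-maximal effect; plate controls were DMSO wells for no effect and full inhibition by NEM control for full effect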
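USP2 core (10nM final) preincubated 30min RT with compound in 20mM Tris-HCl pH 8.0, 2mM CaCl2, 2mM beta-mercaptoethanol, 0.05% CHAPS; 25nM Ub-CHOP2 plus 25nM reporter substrate added, fluorescence (Ex485/Em531) read after 60min.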
Eya2 inh: inhibitors of human Eya2 phosphatase activity; O00167; AID 488837; Potency, µM (highest dose often 76.9 µM), inactives show top-dose activity, negative = inhibition, actives largely listed as inhibitors; hit rate 0.006% among 330,000; recombinant Eya2, OMFP fluorescence dephosphorylation (OMFP is methylfluorescein phosphate); also: potency is read from the fitted curve at half-maximal effect
Target sequence (O00167 whole entry, looked up): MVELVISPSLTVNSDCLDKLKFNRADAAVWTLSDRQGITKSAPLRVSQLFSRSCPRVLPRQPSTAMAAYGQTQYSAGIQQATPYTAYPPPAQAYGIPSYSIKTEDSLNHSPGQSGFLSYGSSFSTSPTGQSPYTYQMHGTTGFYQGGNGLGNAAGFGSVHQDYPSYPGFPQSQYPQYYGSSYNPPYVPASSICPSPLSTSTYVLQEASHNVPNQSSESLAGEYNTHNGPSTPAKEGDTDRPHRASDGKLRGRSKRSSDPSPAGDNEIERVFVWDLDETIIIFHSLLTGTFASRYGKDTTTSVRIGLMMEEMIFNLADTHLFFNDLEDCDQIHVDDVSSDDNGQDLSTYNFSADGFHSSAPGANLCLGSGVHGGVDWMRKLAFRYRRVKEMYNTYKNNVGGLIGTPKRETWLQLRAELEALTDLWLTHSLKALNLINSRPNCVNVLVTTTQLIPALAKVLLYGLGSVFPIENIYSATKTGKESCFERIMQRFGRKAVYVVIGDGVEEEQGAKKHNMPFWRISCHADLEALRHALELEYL
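Eya2 (0.2 uM) preincubated 10 min at ambient with compound, then OMFP substrate added at 50 uM; 10 min reaction in 50 mM HEPES pH 7.5, 50 mM NaCl, 5 uM MgCl2, 0.05% BSA, 1 mM DTT. Fluorescence read at Ex 485/Em 525 nm.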
L3MBTL1 block: inhibitors of human L3MBTL1 | Q9Y468 | Potency, µM (top dose mostly 57.1 µM), inactives show at the top dose activity, negative = inhibition, most hits filed as inhibitors | AlphaScreen L3MBTL1–H3K9me1 peptide binding | hit rate 0.66% among 230,000; also: potency is read from the fitted curve at half-maximal effect; nearly all actives have a fitted effect of over 60% in size
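First, the protein-peptide complex forms for 30 min at room temperature (L3MBTL1 50 nM, biotinylated H3K9me1 peptide 75 nM). Next, compounds are pin-transferred and incubated 30 min. Finally, AlphaScreen beads are added and read after 30 min.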
CtBP-E1A inh: inhibitors of CtBP/E1A interaction. AlphaScreen GST-E1A/His-CtBP binding, 1536-well; hits give low values. activity change, % (no concentration beside the values). hit rate 0.49% among 340,000. AID 651724; in the data active = activity change below about -65%; inconclusive = mostly about -30% to -63%
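Protein mix (5X: 125 nM each GST-E1A, His-CtBP) was incubated with pinned compound 2 h at 37 deg C in dark, in 50 mM Tris pH 8.0 buffer with 300 mM NaCl. Glutathione donor and nickel acceptor beads followed; AlphaScreen signal read after 1 h.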
Six1-Eya2 inh: Six1/Eya2 interaction inhibition; AlphaScreen GST-Six1/His-Eya2 binding, biochemical; hits give low values; activity change, % (no concentration beside the values); hit rate 0.56% among 360,000; AID 651725; in the data active = activity change below about -65%; inconclusive = mostly about -30% to -63%
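AlphaScreen luminescence read after one hour at 37 °C in darkness. Pin-transferred compounds met GST-Six1 and His-Eya2 protein (5X stock 250 nM/500 nM) plus glutathione donor and Ni-chelate acceptor beads (5X, 50 ug/mL).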
uPA generation: inhibitors of cell surface uPA generation. cell surface uPA generation assay, qHTS. Potency, µM (top dose mostly 38.3 µM), inactives show top-dose activity change, negative = inhibition, actives largely listed as inhibitors. hit rate 0.31% among 330,000; active = well fitted inhibition curve with a large enough effect; inconclusive = small, poorly fitted or top-dose-only effect; inactive = no such curve, though single readings can be large or run the other way; tested in mouse RAW 264.7 cells; also: potency is read from the fitted curve at half-maximal effect; nearly all actives have a fitted effect of over 55% in size
Active calls of the source: *; ? = inconclusive; · = no result given; [ ] = dose if it differs, or a comment. Unless noted, calls follow the shape of the dose curve; as a rule, active = well fitted curve in the direction sought with a large enough effect; inconclusive = small, poorly fitted or top-dose-only effect, or another doubt; inactive = no such curve, though single readings can be large; an effect the other way counts as inactive or inconclusive. Unless noted, % is scaled to controls: 0 for no effect and ±100 for the full control effect.

SMILES | USP2a inh | Eya2 inh | L3MBTL1 block | CtBP-E1A inh | Six1-Eya2 inh | uPA generation
CN1CCN(C(c2ccc(Cl)cc2)c2cc(Cl)c3cccnc3c2O)CC1 (centres undefined) | -12.0% | -1.1% | · | -80.4* | ? | 0.4%
Cc1c(/N=C(\[O-])Nc2ccc(Br)cc2)sn[n+]1C | 0.9% | -0.3% | -1.2% | · | 7.9 | ?
CCOC(=O)C1(CC2CC2)CCN(Cc2cnc(-c3ccc(OC)cc3)nc2)CC1 | -0.7% | 0.4% | -4.5% | · | -5.4 | -1.3%
O=C(NCC(c1cccs1)N1CCOCC1)c1ccc(Cl)nc1 (centres undefined) | 4.3% | 11.4% | -2.0% | -5.0 | 1.7 | ?
Cc1ccccc1Nc1c(-c2ccccn2)nc2c(C)cccn12 | 1.0% | -0.4% | · | ? | -29.2 | 2.3%
COc1cccc(C(=O)Nc2cccc(NC(=O)c3ccccc3Cl)c2)c1 | -2.2% | 2.0% | 1.9% | · | -13.4 | ?
CNc1cncc(-c2cc(OC)ccc2OC)n1 | · | · | · | -21.1 | -17.9 | ·
C[C@H]1CN([C@@H](C)CO)S(=O)(=O)c2ccc(C#CC3CC3)cc2O[C@@H]1CN(C)S(C)(=O)=O | · | · | · | -14.4 | 0.1 | ·
Cc1cc(C)c2nc(C)cc(N/N=C/c3ccc(O)cc3)c2c1 | 0.8% | 3.2% | -7.1% | -86.0* | ? | -10.7%
N#Cc1ccc(S(=O)(=O)N2CCc3[nH]c4ccc(F)cc4c3C2)cc1 | -0.1% | -19.9% | -17.4% | -2.4 | -1.2 | 6.0%
O=[N+]([O-])c1cc(S(=O)(=O)NCCN2CCOCC2)ccc1Cl | -0.6% | -3.1% | · | 7.9 | 0.9 | -5.3%
Cc1noc(C)c1S(=O)(=O)N(C)C[C@H]1Oc2ccc(NS(=O)(=O)c3ccccc3)cc2C(=O)N([C@H](C)CO)C[C@@H]1C | 0.3% | 11.0% | 44.3% | -28.6 | -5.7 | 12.3%
COc1cc(C(=O)OCC(=O)Nc2sccc2C(N)=O)cc(OC)c1OC | 0.8% | 7.4% | -1.7% | 1.4 | -10.4 | 3.16µM*
Cn1c(=N)c(S(=O)(=O)c2ccccc2)cc2c(=O)n3ccccc3nc21 | 2.6% | 6.4% | -2.4% | -69.5* | ? | -5.4%
Cc1ccccc1N=Nc1ccc(O)c2ncccc12 | -0.9% | 10.8% | 25.1µM* | -25.9 | ? | -13.3%
O=C(COc1ccccc1)NCC(=O)N/N=C/c1ccc(O)cc1O | 0.4% | 7.9% | · | -91.5* | -79.7* | 4.4%
CCOC(=O)c1c(N)sc(C(=O)Nc2ccccc2F)c1C | 0.5% | 2.4% | -8.0% | · | -0.1 | ?
Nc1cc(=O)[nH]c(SCC(=O)Nc2ccc(S(=O)(=O)N3CCCC3)cc2)n1 | -0.9% | -4.6% | 4.8% | -1.3 | -2.2 | 0.6%
O=C(NC(=S)Nc1ccc(N2CCCCC2)cc1)c1cccs1 | 0.9% | -10.4% | ? | ? | -67.1* | ·
C/C(=N\Nc1ccc(Cl)c(C(=O)O)c1)c1ccc[nH]1 | 12.2% | 5.5% | 28.2µM* | 5.5 | -23.2 | 5.3%
O=C(O)CC/C(=N/Nc1ncc(C(F)(F)F)cc1Cl)C(=O)O | 3.5% | -7.6% | 19.7% | -9.3 | -13.2 | 0.1%
COc1cccc(-c2cc(NC=O)c3ncc(-c4cc(OC)c(OC)c(OC)c4)n3c2)c1 | · | · | · | ? | -15.1 | ·
Oc1c(CN2CCCCC2)cc(Br)c2cccnc12 | -1.7% | -1.4% | ? | -92.3* | -91.0* | ?
CCCN(C(=O)c1ccc2c(SCC(=O)O)c3c(nc2c1)CCC3)c1cccc(C)c1 | -1.4% | -9.3% | · | -1.4 | -1.4 | -10.9%
CCN1CCN(Cc2ccc(NC(=O)Nc3ccccc3Cl)cc2)CC1 | 2.6% | 1.6% | -0.5% | -1.6 | 1.4 | 10µM*
SMILES | USP2a inh | Eya2 inh | L3MBTL1 block | CtBP-E1A inh | Six1-Eya2 inh | uPA generation
Cc1nnc2ccc(-c3cccc(NC(=O)c4ccc(Br)o4)c3)nn12 | 1.2% | -3.6% | · | -65.3* | ? | -3.6%
O=C(Nc1ccc(Cl)cc1Cl)c1ccc2c(c1)OCCO2 | -0.9% | 5.7% | 11.5% | 4.4 | 2.8 | 4.47µM*
Cc1nc2cccc(C(=O)Oc3ccc([N+](=O)[O-])cc3)c2o1 | 0.3% | -24.0% | · | -14.8 | -81.7* | -3.0%
CN1CCN(c2nc(-c3ccccn3)nc3ccccc23)CC1 | 0.3% | 6.6% | · | ? | ? | ·
Cc1ccnc(NC(=O)c2cc3ccccc3o2)c1 | 1.7% | -16.6% | -7.1% | 0.7 | 7.8 | 2µM*
COc1ccc(C)cc1N=Nc1ccc(O)c2ncccc12 | 1.9% | 2.2% | · | · | -94.9* | 3.55µM*
NCCNCCNCCN | 1.2% | 2.3% | ? | -93.3* | -84.3* | 16.3%
Cn1c(=O)c(C(=O)NNC(=O)c2ccccc2Br)c(O)c2ccccc21 | 1.6% | 7.0% | · | ? | -65.8* | -0.1%
CN=c1scc(-c2cccs2)n1/N=C/c1ccc(O)c(O)c1O | 0.9% | -0.4% | 14.1µM* | -88.3* | -77.0* | -19.0%
O=C(NCc1ccc(/C=c2\sc3n(c2=O)CCN=3)o1)C(=O)Nc1ccccc1 | -1.9% | 1.5% | 25.1µM* | · | · | ·
CN(C)c1ccc(/C=N/N(CCO)C2=NS(=O)(=O)c3ccccc32)cc1 | ? | -6.4% | · | · | -66.9* | 14.8%
C[n+]1c2n(c3ccccc31)N=C(c1ccc(Cl)cc1)CS2 | -0.4% | 0.2% | -0.5% | -0.9 | -2.5 | -13.3%
O=C(Nc1cc(S(=O)(=O)N2CCOCC2)ccc1OCC(F)(F)F)C1=COCCO1 | -1.4% | -12.7% | 0.7% | 0.0 | -1.0 | 19.2%
COc1ccc(C(=O)N2CCOC2CNC(=O)C(=O)NCc2ccccc2)cc1 (centres undefined) | · | · | · | -21.3 | -22.7 | ·
FC(F)c1nc2ccccc2[nH]1 | 3.0% | -6.0% | -28.5% | -25.3 | 10.6 | 2.5%
O=[N+]([O-])c1nn(-c2ccccc2)n(O)c1=NCCc1ccccc1 | 1.6% | -11.7% | ? | ? | ? | -9.6%
COc1cc(OC)c(OC)cc1/C=N/NC(=O)c1cc(-c2cccn2C)n[nH]1 | -0.6% | ? | -24.9% | 2.3 | -1.6 | -0.1%
Oc1ccc(Cn2ccnc2)c2cccnc12 | 0.7% | 18.3% | 1.58µM* | -95.1* | -82.8* | -4.6%
COc1ccc(Cl)cc1NC(=O)CCCn1c(=O)c2cccn2c2cccnc21 | · | · | · | -7.7 | ? | ·
Cn1c(=N)c(S(=O)(=O)c2ccc(F)cc2)cc2c(=O)n3ccccc3nc21 | 4.4% | 17.0% | -0.9% | -15.5 | -10.9 | -2.5%
O=C(CSc1ccc(-c2ccccn2)nn1)N1CCCc2ccccc21 | 2.2% | 1.2% | ? | -66.2* | -80.4* | 5.6%
O=[N+]([O-])c1ccc(N/N=C2\CC3CC=CC23)c([N+](=O)[O-])c1 (centres undefined) | 3.0% | 15.6% | ? | -16.1 | -69.1* | -3.2%
Cc1cc(C)n2c(Nc3c(C)cccc3C)c(-c3ccccn3)nc2n1 | · | · | · | ? | -90.0* | ·

Screening data deposited in PubChem by National Center for Advancing Translational Sciences (NCATS).
